Source: PubChem BioAssay (NCI)
About 83,000 compounds went through this panel and 20% of them were active in at least one assay; those are over-represented in the sample as a whole.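 Method: cells in 96-well plates; compound added at one concentration; 48 h incubation; percent growth measured; values under 10 scored active.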 Values without a mark were called inactive. Calls of active or inactive are those of the source.

Tests used:
Test in all cases: NCI-60 one-dose screen, 48 h (100 = growth as untreated, 0 = no growth, -100 = all killed)
Settings in all cases: 10 µM unless noted
[1] = test system: DU-145 prostate
[2] = test system: K-562 leukemia
[3] = test system: MALME-3M melanoma
[4] = test system: MDA-MB-231 breast
[5] = test system: RXF 393 renal
[6] = test system: SF-268 CNS
[7] = test system: SF-295 CNS
[8] = test system: SF-539 CNS
[9] = test system: UACC-257 melanoma
[10] = test system: M14 melanoma

| Compound | growth [1] | growth [2] | growth [3] | growth [4] | growth [5] | growth [6] | growth [7] | growth [8] | growth [9] | growth [10] |
| --- | --- | --- | --- | --- | --- | --- | --- | --- | --- | --- |
| N=C(N)c1ccc(-c2ccc(-c3ccc(-c4cccs4)s3)s2)cc1 | 90.4% | 58% | 85% | 81.1% | 80.7% | 93.5% | 101% | 88.5% | 99.3% | 100% |
| CN1CCN(Cc2ccc(NC(=O)c3cncc(C#Cc4cnc(N)c5cnccc45)c3)cc2C(F)(F)F)CC1 | 10% | 1.52% (active) | -75.6% (active) | -61.2% (active) | -48.3% (active) | 16.5% | 8.91% (active) | -73.8% (active) | -1.75% (active) | -41.6% (active) |
| CC(C)C1=CC2=C(C=O)C[C@@H]3[C@](C)(CCC[C@@]3(C)C(=O)OCC#CCN3CCCC3)[C@H]2CC1 | 96.3% | 30.8% | 81.8% | 89.3% | 72.6% | 86.9% | 79.7% | 63.9% | 86.6% | 75.9% |
| COc1cc(C2C3=C(COC3=O)Nc3cc4c(cc32)OCO4)cc2c1OCO2 (stereo not given) | -19.5% (active) | 7.92% (active) | 53.8% | 11.1% | 18.5% | 20.1% | 5.02% (active) | -0.0643% (active) | 65.1% | 5.48% (active) |
| COc1ccc(-c2nc(/C=N/Nc3cc(C)nc4ccc(Br)cc34)c(C)o2)cc1 | -90.2% (active) | -49.1% (active) | -84.6% (active) | -89.2% (active) | -90.9% (active) | -72.9% (active) | -90.4% (active) | -96.1% (active) | 108% | 1.07% (active) |
| CN(CCCCCl)P(=O)(OCc1ccc([N+](=O)[O-])o1)C(F)(F)C[C@H](NC(=O)CNC(=O)c1ccc(N=[N+]=[N-])cc1)C(=O)NCCc1ccc(O)cc1 (stereo not given in full) | 117% | 40.4% | 79.6% | 108% | 47.6% | 98.1% | 101% | 104% | 104% | 90% |
| CC(NNC(C)c1ccccc1)c1ccccc1 (stereo not given) | 110% | 114% | 123% | 113% | 116% | 109% | 111% | 101% | 109% | 101% |
| COP(=O)(OC)/C(=N\NS(=O)(=O)c1ccc(C)cc1)c1ccccc1 | 106% | 120% | 104% | 119% | 76.6% | 119% | 117% | 95% | 112% | 93.3% |
| Oc1ccccc1/C=N/NC(=S)NC1CC2C=CC1C2 (stereo not given) | 88.7% | 33.3% | 102% | 84.2% | 68.3% | 67.8% | 85% | 93.8% | 76.8% | 47.7% |
| NC(=S)N/N=C(/CCN1CCCC1)CC(C1=C(O)C2=CCCCC2OC1=O)c1ccccc1 (stereo not given) | 87.3% | 38.8% | 73% | 70.4% | 106% | 89.6% | 98.5% | 95.4% | 73.1% | 79% |
| CNC(=S)NNC(=O)C1CC1 | 118% | 92.9% | 111% | 114% | 117% | 109% | 115% | 104% | 102% | 99.9% |
| CCN1C(=O)N(CC)C2C1NN=c1s/c(=C\c3cccnc3)c(=O)n12 (stereo not given) | 17% | 9.64% (active) | 61.8% | 46.5% | 0.531% (active) | 49.4% | 11.9% | -13.3% (active) | 68% | 0.469% (active) |
| O=C(NCCNc1nccc(-n2ccc3cccnc32)n1)c1ccc(C(F)(F)F)cc1 | 111% | 99.8% | 108% | 97.7% | 110% | 97.8% | 101% | 107% | 108% | 102% |
| c1cc(C2=N[C@@H]3c4ccccc4C[C@@H]3O2)nc(C2=N[C@@H]3c4ccccc4C[C@@H]3O2)c1 | 104% | 102% | 103% | 105% | 105% | 97.1% | 86.9% | 97% | 107% | 99.4% |
| C=C1CCC[C@]2(C)CCC[C@H](C)[C@@H](OC(C)=O)[C@@H]3OC(=O)C(=C)[C@@H]3C[C@H]1O2 | 85.5% | 61.7% | 97.9% | 70.7% | 70.1% | 88.7% | 80.2% | 88.2% | 74.3% | 83.2% |
| O=c1ccn(C2CC(O)C(O)C(CO)O2)c(=O)[nH]1 (stereo not given) | 121% | 109% | 112% | 116% | 245% | 122% | 112% | 107% | 112% | 105% |
| CC1(c2ccc(Cl)cc2)OC(=O)CC(=O)O1 | 108% | 113% | 89% | 98.2% | 113% | 100% | 120% | 102% | 109% | 101% |
| CCC(C)/C(=C\C#N)NCCCN/C(=C/C#N)C(C)CC (stereo not given) | 122% | 98.8% | 108% | 103% | 115% | 113% | 105% | 97.1% | 106% | 96.1% |
| C=C1CCC2C(C)(CO)C(O)CCC2(C)C1CC(NCc1ccccc1)C1=CCOC1=O (stereo not given) | 104% | 101% | 100% | 99.6% | 103% | 86.5% | 111% | 101% | 102% | 97.3% |
| O=S(=O)(NCCCNc1nccc(-n2ccc3cccnc32)n1)c1cccc(C(F)(F)F)c1 | 101% | 100% | 112% | 106% | 103% | 95.5% | 112% | 109% | 108% | 107% |
| COc1cccc(/C=C/C(=O)Nc2cc(OC)c3c(c2)OCO3)c1 | 94.7% | 92.1% | 96.4% | 83.5% | 103% | 98.2% | 89.8% | 111% | 96.8% | 104% |
| NC1=C(/C(N)=N/O)C(c2ccccc2)c2ccc3ccccc3c2O1 (stereo not given) | 9% (active) | 13.2% | 46.4% | 8.69% (active) | -14.1% (active) | 33% | -0.153% (active) | -32.4% (active) | 46.7% | 11.7% |
| COc1ccc(C(=O)c2cc(OC)c(OC)c(OC)c2OC)cc1O | 35.6% | 27.6% | 23% | 56% | 40% | 38.9% | 33.3% | 23.8% | 79.9% | 10.9% |
| O=C(NS(=O)(=O)c1ccccc1)n1cc(-c2ccncc2)c(-c2ccc(Cl)c(O)c2)n1 | 104% | 88.9% | 27.6% | 112% | 107% | 97.7% | 107% | 97.6% | 91.6% | 34.2% |
| C=C1C(=O)O[C@@H]2[C@@H]3O[C@@](C)(CC/C=C(\C)CCC[C@@H]2C)[C@H](O)C[C@@H]13 | 50.1% | 18.6% | 55.2% | 68.2% | 27% | 67.9% | 81.8% | 58.3% | 67.9% | -1.2% (active) |
| COc1cccc(-c2nc3sccn3c2-c2ccnc(NCCCNS(=O)(=O)c3ccc(F)cc3)c2)c1 | 34% | 17.8% | 39.6% | 57.4% | 63.2% | 41.2% | 18.6% | 67.2% | 35.6% | 25.7% |
| CCO/C=N/C1=C(C#N)C(c2ccc(Cl)cc2)c2c(c3ccccc3n(C)c2=O)O1 (stereo not given) | 95.1% | 19.6% | 55.7% | 51.2% | 56.8% | 80% | 57.3% | 72.2% | 90.3% | 57.2% |
